Hits are enriched below; roughly 3.7% of the tested compounds scored in any of these assays.
BoNT F protease: BoNT/F light chain protease inhibitors, primary screen, biochemical, flow cytometry, MLPCN library. Multiplex microsphere protease cleavage assay. inhibition, % at 10 µM. hit rate 0.22% among 360,000. AID 588497, 2011; in the data active = inhibition above about 35%, passing the limit was not always enough; inconclusive = no clear call, values can overlap the other calls
Autofluor counter: compound fluorescence in toxin protease inhibitor counterscreen; fluorescence intensity (no concentration beside the values); compound autofluorescence counterscreen, microsphere flow cytometry; stronger effect = higher value; hit rate 3.1% among 360,000; in the data active = fluorescence intensity above about 16000; inconclusive = no clear call, values can overlap the other calls
MazEF act: activators of E. coli MazEF toxin-antitoxin RNase, primary screen, biochemical, fluorescence, uHTS. Endoribonuclease toxin MazF (Escherichia coli (strain K12)), P0AE70. FAM/BHQ RNA-DNA oligo cleavage fluorescence, 5 h. activation, % at 20 µM. hit rate 0.32% among 350,000; in the data active = activation above about 50%
Target sequence (P0AE70 whole entry, looked up): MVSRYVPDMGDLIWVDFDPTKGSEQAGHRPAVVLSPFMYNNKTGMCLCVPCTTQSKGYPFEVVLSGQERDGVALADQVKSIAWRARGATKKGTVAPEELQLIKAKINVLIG
BoNT A protease: BoNT/A light chain protease inhibitors, primary screen, biochemical, flow cytometry, MLPCN library. Botulinum neurotoxin type A light chain protease (Clostridium botulinum A str. ATCC 3502). multiplex microsphere protease substrate cleavage. inhibition, % at 10 µM. hit rate 0.17% among 360,000
Anthrax LF prot: Bacillus anthracis LF protease inhibitors, primary screen, biochemical, multiplex microsphere, MLPCN library; Lethal factor (Bacillus anthracis), P15917; multiplex microsphere protease cleavage assay; inhibition, % at 10 µM; hit rate 0.12% among 360,000
Hits are given with their value; - = inactive; ? = inconclusive; . = not tested or not shown; + = active, no number; ! = not active in a repeat. Rule as the data show it, unless noted: active = inhibition above about 30%; inconclusive = no clear call, values can overlap the other calls; inactive = below that.

SMILES | BoNT F protease | Autofluor counter | MazEF act | BoNT A protease | Anthrax LF prot
CCCCCCNC(=O)C(C#N)c1nc2ccccc2nc1N1CCCC1 (configuration not stated) | - | - | 370 | - | -
CCOC(=O)Cn1c(S(=O)(=O)Cc2cccc(F)c2)nc(-c2ccccc2)c1-c1ccccc1 | - | - | - | - | -
NC(=O)CSCc1cccc(Br)c1 | - | - | - | - | -
C[C@@H]1ON(C)[C@H]2C[C@H]3c4cc(-c5cccc(F)c5)ccc4CCN3C(=O)[C@@H]12 | - | - | - | - | -
COc1ccc(C(CNC(=O)c2ccc(OCc3csc(C)n3)cc2)N2CCCC2)cc1 (configuration not stated) | - | - | - | - | -
CN1C(=S)SC(N(O)C(=O)NC2CCCCC2)C1(C)C (configuration not stated) | - | 21404 | - | ? | -
O=C(N/N=C/c1ccc(O)cc1O)c1ccc(NC(=O)C2CCCCC2)cc1 | - | - | - | - | 36.3
CCc1nc(OCc2ccccc2)c2sc3nc4c(cc3c2n1)COC(C)(C)C4 | - | 21172 | - | ? | -
CCN(CC)C(=O)CSc1nnc2cc(C)c3ccccc3n12 | - | - | - | - | -
COCCCNC(=S)N(CCO)Cc1cc2cc3c(cc2[nH]c1=O)OCO3 | ? | - | - | - | -
N#Cc1c(N)nc2c(c1-c1ccccc1)CCCC2 | - | 21448 | - | ? | -
Cc1ccc(NC(=O)Cn2nnc(C(=O)NCc3ccc4c(c3)OCO4)c2N)cc1 | - | - | - | - | -
CC1(C(=O)NS(=O)(=O)c2cccc(Cl)c2)CCN1C(=O)CCc1ccccc1 (configuration not stated) | - | - | . | - | -
COc1cccc(-c2nc(NC(C)C)c3ccccc3n2)c1O | - | 24838 | - | - | -
CCOC(=O)c1cnn(-c2ccccc2)c1NC(=O)c1ccc(C)cc1 | - | 23981 | - | - | -
CCC(Sc1nc2ccccc2s1)C(=O)Nc1nnc(C)s1 (configuration not stated) | - | 22870 | - | - | -
CCN(CC)c1ccc(N)cc1 | - | - | 99 | - | -
CCn1nccc1NC(=O)c1csc([C@H]2C[C@H](O)[C@@H](CO)O2)n1 | - | - | . | - | -
CCOC(=O)C1=C(N)n2c(s/c(=C/c3ccco3)c2=O)=C(C(=O)OC)C1c1ccco1 (configuration not stated) | - | 20070 | - | ? | -
COC(=O)[C@@]1(Sc2ccc(C)cc2)CC(=O)N(c2ccccc2)[C@@H]1c1ccccc1 | - | - | . | - | -
CC1CN(c2nc3c(c(=O)n(C)c(=O)n3C)n2Cc2c(F)cccc2Cl)CC(C)O1 (configuration not stated) | - | 18917 | - | - | -
CCN(CC)C(=O)C1=C(C)N(Cc2ccc(F)cc2)C(=O)C(CC(=O)NCCN2CCOCC2)C1 (configuration not stated) | - | - | - | - | -
CCC(CC)C(=O)c1c[nH]c(C(=O)NCCCn2ccnc2)c1 | - | 22434 | - | ? | -
Cc1ccc2nc(/C(C#N)=C\c3ccc(N4CCOCC4)o3)[nH]c2c1 | 110 | - | - | - | -
CC(C)CC1NC(=O)c2cccnc2-n2c1nc1ccccc1c2=O (configuration not stated) | - | - | - | - | -
SMILES | BoNT F protease | Autofluor counter | MazEF act | BoNT A protease | Anthrax LF prot
CC(C)(C)c1ccc(OCCC(=O)NNC(=O)c2ccncc2)cc1 | ? | - | - | - | -
O=C(Nc1ccccc1)c1ccc(NCCc2ccccc2)c([N+](=O)[O-])c1 | - | - | + | - | -
CN1C[C@@H]2[C@@H]3C(=O)N(Cc4ccccc4)C(=O)[C@@H]3[C@](Cc3ccccc3)(C1=O)N2C(=O)c1ccc(F)cc1 | - | - | - | - | -
CCc1ccccc1NC(=O)CNC(=O)CCC(=O)c1cc(C)sc1C | - | - | - | - | -
COc1ccc(C2CCc3cc4c(cc3C2=NO)OCO4)cc1OC (configuration not stated) | - | - | - | - | -
COc1ccc2c(c1)O/C(=C\c1sccc1C)C2=O | 40 | - | - | - | -
OCc1nc2ccccc2n1CC(O)Cn1ccc2ccccc21 (configuration not stated) | - | - | - | - | -
Cc1ccccc1N(CC(=O)NCC1CCCO1)C(=O)C1(C)CC(=O)N=C2C=CC=CN21 (configuration not stated) | - | 23341 | - | - | -
Cc1ccsc1C(=O)OCc1nc2ccccc2c(=O)[nH]1 | - | 19317 | - | - | -
COc1ccc2c(C)cc(SCC(=O)Nc3cc(C(N)=O)cc(C(N)=O)c3)nc2c1 | - | ? | 104 | - | -
CCc1ccc(NC(=O)C(C)OC(=O)Cn2[nH]c(=O)c3ccccc3c2=O)cc1 (configuration not stated) | - | - | - | - | -
CCN1/C(=C/c2ccc3cccc(C)c3[n+]2CC)Sc2ccccc21 | - | - | 73.2 | 79.4 | -
Cn1c(-c2ccccc2)n[nH]c1=S | - | - | - | - | -
COc1ccc2c3c(ccc2c1)C(=O)/C(=C/O)CC3 | - | - | - | - | -
c1ccc(-c2nn3c(Cn4nnc5ccccc54)nnc3s2)nc1 | - | - | - | - | -
O=C1c2ccccc2C(=O)C1Cc1cccc2ccccc12 | - | 21890 | - | - | -
O=C(NNC(=O)c1ccc(SCC2CCCO2)c([N+](=O)[O-])c1)c1ccc(Cl)c([N+](=O)[O-])c1 (configuration not stated) | - | 21281 | - | - | -
O=C(NNc1ccccc1[N+](=O)[O-])Nc1ccccc1 | - | 20435 | - | ? | -
Cc1c(Br)cc(-c2nnco2)cc1Br | - | 23447 | - | - | -
c1ccc(-n2ncc3c(N4CCN(c5ccccn5)CC4)nc(N4CCCCCC4)nc32)cc1 | - | 19448 | - | - | -
COc1ccc(OC)c(N/C(C)=C/C(=O)c2ccc(C)o2)c1 | - | 20443 | - | ? | -
Cc1oc2c(c1C(=O)NCc1ccccc1)CCCC2 | - | - | - | - | -
O=C(O)c1cc(N/N=C/c2ccc3c(c2)OCCO3)ccc1Cl | 38 | - | - | - | -
COc1ccc(Cl)cc1NC(=O)CN1C(=O)NC(Cc2c[nH]c3ccccc23)C1=O (configuration not stated) | - | - | - | - | -
COc1ccc(CCNC2CC(=O)N(C)C2=O)cc1OC (configuration not stated) | - | 24224 | - | - | -
CCOC(=O)c1c(S(=O)(=O)NCCCc2ccco2)c(C)n(C)c1C | - | - | - | - | -
CCCN1CN(Cc2ccco2)c2nc3ccccc3n2C1 | - | 18478 | - | ? | -
OC(c1ccccc1)(c1nc(-c2cc3ccccc3o2)cs1)C(F)(F)F (configuration not stated) | - | - | . | - | -
